Most compounds without a hit are left out; they make up all but 3.7% or so of the library.
S2 tox: reduces viability in counter-screen for ATXN expression inhibitors | S2 cells (HEK-293 line with an ATXN2-luciferase reporter) viability, CellTiter-Fluor protease fluorescence, 24 h | Potency, µM (doses to about 56.7 µM), actives largely listed as cytotoxic | actives 0.49% (n = 400,000) | AID 651635; also: nearly all actives have a fitted effect of over 40% in size
GLP-1R agonist: GLP-1 receptor (human) agonism; P43220; HEK293 GLP-1R CRE-luciferase, luminescence, 4-6 h; cells express a hypersensitive GLP-1R form; Potency, µM (titrated, usually from 45.6 µM), most hits filed as activators; actives 0.007% (n = 380,000); AID 624172
Target sequence (P43220 whole entry, looked up): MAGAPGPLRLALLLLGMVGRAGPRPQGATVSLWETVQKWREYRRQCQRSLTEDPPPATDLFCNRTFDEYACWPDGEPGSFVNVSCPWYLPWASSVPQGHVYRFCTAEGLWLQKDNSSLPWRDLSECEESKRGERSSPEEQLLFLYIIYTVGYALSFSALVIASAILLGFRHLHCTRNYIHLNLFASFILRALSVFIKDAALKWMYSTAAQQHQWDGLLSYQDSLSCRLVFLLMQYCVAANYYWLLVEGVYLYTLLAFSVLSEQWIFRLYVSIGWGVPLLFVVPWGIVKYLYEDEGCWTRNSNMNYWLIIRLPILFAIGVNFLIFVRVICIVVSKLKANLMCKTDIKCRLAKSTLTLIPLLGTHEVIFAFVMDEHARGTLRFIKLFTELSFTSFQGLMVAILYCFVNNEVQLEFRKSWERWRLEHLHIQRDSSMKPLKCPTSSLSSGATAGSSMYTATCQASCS
HepG2 tox-1: HepG2 cytotoxicity, counter-screen for TGF-b inhibitors. AID 588856. HepG2 CAGA-GFP viability, ATP luminescence, 18 h. actives 0.76% (n = 410,000). Potency, µM (top dose mostly 46.1 µM), hits mostly cytotoxic
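CellTiter-Glo luminescence gave cytotoxicity after 18 hours at 37 degrees C. The cells were HepG2 CAGA-GFP in 1% FBS DMEM, stimulated with 500 pg/mL TGF-beta after compound addition. %Activity was normalised to no-cell wells (complete cell-killing) and DMSO (no toxicity), and curves were fitted and classified.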
ATXN2 expr inh: reduces ATXN2 reporter expression in HEK-293 cells. HEK-293 ATXN2-luciferase reporter, luminescence, 24 h. Potency, µM (top dose mostly 57 µM), hits mostly inhibitors. actives 0.72% (n = 360,000). AID 1745845; also: nearly all actives have a fitted effect of over 55% in size
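ATXN2-luciferase reporter cells (luciferase flanked by upstream and downstream ATXN2 gene portions) were treated 24 h at 37 °C with compounds at up to 57 uM. SteadyGlo luminescence gave expression; GF-AFC fluorescence gave viability.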
GLP-1R inv ag: inverse agonists of human GLP-1 receptor. HEK293 GLP-1R CRE-luciferase, luminescence, 24 h; GLP-1R form is constitutively active. Potency, µM (doses to about 38.3 µM), actives largely listed as inhibitors. actives 1.6% (n = 410,000); also: nearly all actives have a fitted effect of over 55% in size
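Seeding at 200 cells/uL, 12 h culture, 24 hr compound treatment, then luciferase reagent and a luminescence read; cells are HEK293 stably expressing a constitutively active GLP-1R plus cAMP-responsive luciferase.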
TGFb inhibitor: TGF-b pathway inhibition; HepG2 CAGA-GFP TGF-b/SMAD3 reporter, GFP fluorescence, 18 h; TGF-beta stimulated, 500 pg/mL final; Potency, µM (titrated, usually from 46.1 µM), actives largely listed as inhibitors; actives 1.2% (n = 410,000); also: nearly all actives have a fitted effect of over 65% in size
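Cell-based qHTS in HEPG2 carrying a CAGA-GFP Smad reporter; compounds added before 500 pg/mL final TGF-beta, 18 h incubation at 37 degrees C, GFP fluorescence quantified per cell by imaging cytometry.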
TGFb CAGA inh: confirmation of TGF-b signaling inhibitors in HepG2 reporter cells | Potency, µM (top dose mostly 46.1 µM), usual class: inhibitors | HepG2 CAGA-GFP TGF-b reporter, GFP fluorescence, 18 h; cells stimulated with TGF-beta, 500 pg/mL | AID 720534 | shares compounds with TGFb inhibitor | actives 63% (n = 1,600); also: nearly all actives have a fitted effect of over 65% in size
HepG2 tox-2: HepG2 cytotoxicity, TGF-b inhibitor counterscreen; shares compounds with TGFb inhibitor; HepG2 CAGA-GFP viability, ATP luminescence, 18 h; cells stimulated with TGF-beta, 500 pg/mL; Potency, µM (series often up to 46.1 µM), most hits filed as inhibitors; actives 27% (n = 1,600); also: nearly all actives have a fitted effect of over 70% in size
CCL64 TGFb inh: orthogonal confirmation of TGF-b inhibitors in CCL64 cells | shares compounds with TGFb inhibitor | CCL64 CAGA-GFP reporter, TGF-b stimulated, GFP fluorescence, 18 h | Potency, µM (titrated, usually from 46.1 µM), actives largely listed as inhibitors | actives 41% (n = 1,600) | AID 720536; also: nearly all actives have a fitted effect of over 65% in size
TGFb COP inh: validation of TGF-b inhibitors in HepG2 COP promoter reporter; shares compounds with TGFb inhibitor; Potency, µM (doses to about 46.1 µM), actives largely listed as inhibitors; HepG2 COP-GFP TGF-b reporter, GFP fluorescence, 18 h; cells stimulated by added recombinant TGF-beta; actives 3% (n = 1,600); also: nearly all actives have a fitted effect of over 70% in size
Large screens that a line does not name were inactive (follow-up assays come after a bar, where shown). Calls follow the shape of the dose curve; as a rule, active = well fitted curve in the direction sought with a large enough effect; inconclusive = small, poorly fitted or top-dose-only effect, or another doubt; inactive = no such curve, though single readings can be large; an effect the other way counts as inactive or inconclusive.

CCCCC(=O)O[C@]1(C(=O)CO)[C@@H](C)C[C@H]2[C@@H]3CCC4=CC(=O)C=C[C@]4(C)[C@@]3(F)[C@@H](O)C[C@@]21C	none (no result: GLP-1R agonist, HepG2 tox-1, GLP-1R inv ag, TGFb inhibitor)
O=C(Nc1cccc(-n2cnnn2)c1)c1cc(Cl)ccc1Cl	GLP-1R inv ag inconclusive, TGFb inhibitor 16µM | TGFb CAGA inh inconclusive | HepG2 tox-2 inconclusive | CCL64 TGFb inh inactive | TGFb COP inh inactive
CCN(CC1CCCN(CCc2cccc(F)c2)C1)C(=O)c1cc2ccccc2o1 (stereo not drawn)	S2 tox inconclusive, GLP-1R inv ag inconclusive
CN(C)c1ccc(/C=C2\CCc3ccccc32)cc1	none (no result: S2 tox, GLP-1R agonist, ATXN2 expr inh, GLP-1R inv ag)
C(=C\c1ccnc2ccccc12)/c1cc2c3c(c1)CCCN3CCC2	none (no result: S2 tox, GLP-1R agonist, ATXN2 expr inh, GLP-1R inv ag)
Cc1ccc2nc(/C(C#N)=C\c3ccc([N+](=O)[O-])o3)[nH]c2c1	HepG2 tox-1 5µM, ATXN2 expr inh 5.6µM, TGFb inhibitor inconclusive (no result: S2 tox) | TGFb CAGA inh 16µM | HepG2 tox-2 6.5µM | CCL64 TGFb inh 4.6µM | TGFb COP inh inactive
Cc1ccccc1NC1=NCC(c2ccc([N+](=O)[O-])cc2)S1 (stereo not drawn)	S2 tox inconclusive, TGFb inhibitor 4.5µM | TGFb CAGA inh 13µM | HepG2 tox-2 inconclusive | CCL64 TGFb inh 8.2µM | TGFb COP inh inactive
Cc1sc2ncnc(N3CCC(C(=O)Nc4cc(Cl)ccc4Cl)CC3)c2c1C	GLP-1R inv ag 10µM
CCN(CC)c1ccc(/C=C/c2ccc3ccc(OC)cc3[n+]2CC)cc1	GLP-1R inv ag inconclusive, TGFb inhibitor 6.3µM (no result: S2 tox, ATXN2 expr inh) | TGFb CAGA inh 2.9µM | HepG2 tox-2 inconclusive | CCL64 TGFb inh 2.6µM | TGFb COP inh inactive
CC(=O)N(C)C1(c2ccccc2)CCN(CCC[C@]2(c3ccc(Cl)c(Cl)c3)CCCN(C(=O)c3ccccc3)C2)CC1	ATXN2 expr inh 22µM (no result: S2 tox, GLP-1R agonist, HepG2 tox-1, GLP-1R inv ag, TGFb inhibitor)
Cc1cc(=O)oc2cc(O[C@@H]3SC[C@@H](O)[C@H](O)[C@H]3O)ccc12	none (no result: GLP-1R agonist, HepG2 tox-1, GLP-1R inv ag, TGFb inhibitor)
Cc1ccc(-c2nc3ccc(Br)cn3c2Cc2cccc(F)c2)cc1	GLP-1R inv ag inconclusive, TGFb inhibitor 11µM | TGFb CAGA inh inconclusive | HepG2 tox-2 inactive | CCL64 TGFb inh inconclusive | TGFb COP inh inactive
C[C@@H]1CCCCO[C@H](CN(C)Cc2ccc(C(F)(F)F)cc2)[C@H](C)CN([C@@H](C)CO)C(=O)c2cc(NC(=O)Cc3ccccc3)ccc2O1	S2 tox 13µM, GLP-1R inv ag 2.8µM, TGFb inhibitor inconclusive
CCCCc1ccc(NC(=S)NCc2cccc(OC)c2)cc1	GLP-1R inv ag inconclusive, TGFb inhibitor inconclusive
CC(c1ccc(N(C)C)cc1)c1ccnc2ccccc12 (stereo not drawn)	none (no result: S2 tox, GLP-1R agonist, ATXN2 expr inh, GLP-1R inv ag)
Cc1ccc(OCC(=O)Nc2cc(-c3nc4cc(Cl)ccc4o3)ccc2C)c(C)c1	none (no result: S2 tox, GLP-1R agonist, ATXN2 expr inh, GLP-1R inv ag)
COC(=O)c1ccc(C(=O)OC)c(NC(=O)CSc2cccc[n+]2[O-])c1	S2 tox 1.3µM, HepG2 tox-1 6.3µM, ATXN2 expr inh 1µM, GLP-1R inv ag inconclusive, TGFb inhibitor 3.5µM | TGFb CAGA inh inactive | HepG2 tox-2 inactive | CCL64 TGFb inh inactive | TGFb COP inh inactive
COc1ccc(-c2nc3ncccc3n2O)cc1	HepG2 tox-1 14.1µM
Cc1ccc(C(=O)N2CCN(c3ccc(NC(=O)c4ccc(Br)o4)cc3)CC2)cc1	none
CCCCc1ccc(NC(=O)CN(C)CC(=O)Nc2ccccc2Cl)cc1	GLP-1R inv ag inconclusive, TGFb inhibitor 22µM | TGFb CAGA inh inconclusive | HepG2 tox-2 inactive | CCL64 TGFb inh inconclusive | TGFb COP inh inactive
COc1ccc(/C=C/C(=O)c2ccccc2)cc1Cn1nnc2ccccc21	ATXN2 expr inh inconclusive, GLP-1R inv ag inconclusive, TGFb inhibitor 8.9µM (no result: S2 tox) | TGFb CAGA inh 6.5µM | HepG2 tox-2 23µM | CCL64 TGFb inh 23µM | TGFb COP inh inactive
CC(CNC(=O)c1ccc(Cn2c(=O)c3cccn3c3cccnc32)cc1)c1ccccc1 (stereo not drawn)	none (no result: S2 tox, GLP-1R agonist, ATXN2 expr inh)
O=S(=O)(NCc1nnc2n1CCN(Cc1ccccc1Cl)CC2)c1ccccc1	none (no result: GLP-1R agonist, HepG2 tox-1, ATXN2 expr inh, GLP-1R inv ag, TGFb inhibitor)
CCOC(=O)c1c(-c2ccc(OC)cc2)csc1/N=C/N(C)C	none
COc1ccc(NC(=O)NCCCN2CCN(c3ccccc3F)CC2)cc1	none
CCN(CC)S(=O)(=O)c1cc(NC(=O)C2CCN(c3ncnc4sc(C)c(C)c34)CC2)ccc1Cl	S2 tox inconclusive, ATXN2 expr inh 11µM, GLP-1R inv ag 2.5µM, TGFb inhibitor inconclusive
COCC1CCCN(Cc2ccc3c(c2)CN(C(=O)c2ccc(-n4cccn4)cc2)CCO3)C1 (stereo not drawn)	none (no result: GLP-1R agonist, HepG2 tox-1, ATXN2 expr inh, GLP-1R inv ag, TGFb inhibitor)
